Assay results: PubChem BioAssay
Values without a mark were called inactive. Unless noted, the rule behind the calls is not given here.

test system: not listed separately; test: human hepatoma cell viability loss – ATP luminescence, cytotoxicity control for P. falciparum antimalarial project, primary screen (AID 2303;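 active = inhibition above 50%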;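 note: 0% = DMSO wells and 100% = digitonin-killed cells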); conditions: HepG2 viability, 24-48 h, at 10 µM, hits give high values

Compound | inhibition
COc1ccc(NC(=O)/C=C/c2ccccc2Cl)cc1OCCN1CCC(N2CCCCC2)CC1 | 3%
COc1cc(C2=NN(S(=O)(=O)c3c(Cl)cc(Cl)cc3Cl)CCCC2)ccc1Cl | 3%
CC(C)NCc1ccc(-c2cccc(NC(=O)c3ccc(F)cc3)c2)cc1 | 28%
CCCc1ccc(C(=O)N2[C@@H](c3nccs3)[C@@H](C(N)=O)C[C@@]2(CC(C)C)C(=O)O)cc1 | 16%

target: L-lactate dehydrogenase (Plasmodium falciparum (isolate CDC / Honduras)) (UniProt Q27743); test: PfLDH activity inhibition – cell lysate, 3D7 strain, counter-screen for P. falciparum growth inhibition project (AID 2304);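 note: 0% = vehicle and 100% = reference inhibitor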; conditions: P. falciparum 3D7 crude extract, LDH APAD/NBT absorbance; at 2 µM; hits give high values
Sequence (Q27743 whole entry, looked up): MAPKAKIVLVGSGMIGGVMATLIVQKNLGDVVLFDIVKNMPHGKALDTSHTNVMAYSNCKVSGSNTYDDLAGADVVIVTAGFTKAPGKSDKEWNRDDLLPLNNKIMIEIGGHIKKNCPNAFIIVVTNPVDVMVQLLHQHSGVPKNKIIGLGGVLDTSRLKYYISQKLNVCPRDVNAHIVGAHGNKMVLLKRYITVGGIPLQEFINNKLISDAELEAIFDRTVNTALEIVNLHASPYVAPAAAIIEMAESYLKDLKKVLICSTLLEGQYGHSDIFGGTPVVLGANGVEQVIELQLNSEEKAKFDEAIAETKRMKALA

Compound | inhibition
COc1cc2nc(C)nc(Nc3ccc(Oc4ccccc4)cc3)c2cc1OC | 6%
Cc1ccc(CN(Cc2ccc(C(=O)N(C)C)cc2)Cc2ccc3c(c2)OCCO3)cc1C | 0%
Cc1cc(CN2CC[C@H](NC(=O)c3ccc(Cl)c(Cl)c3)C2)ccc1OCCCN(C)C | 0%
O=C(Nc1cccc(-c2csc(-c3nc4ccccc4[nH]3)c2)c1)c1ccoc1 | 1%
CCC[C@@H]([C@@H](CC1CCCCC1)C(=O)NC(C(=O)Nc1nccs1)C(CC)c1ccccc1)N(O)C=O (some centres undefined) | -4%
FC(F)(F)c1ccc2nc(-c3ccc(-c4ccc(CNCc5cnn(-c6ccccc6)n5)cc4)s3)[nH]c2c1 | -2%
CN1CCN(CC(=O)Nc2cccc(-c3cccc(-c4nc5ccc(F)cc5[nH]4)c3)c2)CC1 | 6%
CN(C)c1ccc(CN2CCC(NC(=O)c3ccc(-c4ccc(N(C)C)cc4)s3)CC2)cc1 | -2%
CN1CCC(NCc2cccc(-c3ccc(S(=O)(=O)NCCN4CCCC4)s3)c2)CC1 | -5%
CC(C)Oc1cccc(-c2ccc(C(=O)NCC3CCCN(Cc4cccc(C(F)(F)F)c4)C3)s2)c1 (centres undefined) | -2%
Cc1cc(NN=Cc2ccc(F)cc2)c2cccc(C)c2n1 | -6%
N#Cc1cccc(Nc2nccc(NCC(O)c3ccc(C(F)(F)F)cc3)n2)c1 (centres undefined) | 4%
NC(=NCCc1ccccc1Cl)c1ccc2ccccc2c1 | -2%
CCOC(=O)c1cncc(/C=C/c2cc(C)cnc2N)c1 | -4%
O=[N+]([O-])c1cccc(CNCC2CCN(Cc3ccc(C(F)(F)F)cc3)CC2)c1 | 2%
CCOC(=O)COc1cccc(CNc2ccc3nc(N)nc(N)c3c2)c1 | 4%
CS(=O)(=O)c1ccc(CCNCc2ccc(-c3ccc(CN(C(=O)C4CCCC4)C4CCN(Cc5ccccc5)CC4)cc3)nc2)cc1 | -6%
CNS(=O)(=O)CCNCc1ccc(-c2ccc3ncnc(Nc4ccc(OCc5ccccc5)cc4)c3c2)o1 | -3%
CC(C)c1ccc(NC(=O)c2ccc(C(=O)NCC3CCN(CC4CCCCC4)CC3)cc2)cc1 | -3%
CCCNCc1ccc(-c2ccc(CN(CCOC)C(=O)c3cscn3)cc2)nc1 | 2%

Compound | inhibition
CCNc1cc(C(=O)N[C@@H](Cc2ccccc2)[C@H](O)CN[C@H](C)C(C)(C)C)cc(N2CCCCS2(=O)=O)c1 | -2%
O=C(Nc1ccc(C(=O)N2CCN(CCN3CCN(c4cccc(C(F)(F)F)c4)CC3)CC2)cc1)c1ccc(C(F)(F)F)cc1 | 0%
O=C(/C=C/c1ccc(Cl)c(Cl)c1)N1CCN(C(=O)Nc2ccc(C(F)(F)F)cc2)CC1 | 4%
Cc1[nH]c(C)c(-c2ccc(-c3ccc(F)cc3)nc2)c(=O)c1Br | 0%
Cc1nc(N)nc(N)c1OCCCOc1ccccc1Br | -3%
FC(F)(F)c1ccc2nc(-c3cccc(-c4ccc(CNCC5CCCO5)cc4)c3)[nH]c2c1 (centres undefined) | -7%
Cc1noc(C)c1-c1cccc(CNCc2ccc(-c3ccc(-c4nc5c(C)cccc5[nH]4)cc3)cc2)c1 | 5%
Cc1cc(C2CCN(CCCCNC(=O)c3ccc(-c4ccc(C(F)(F)F)cc4)cc3)CC2)c(C)cc1OCCO | 2%
COC(=O)c1cccc(CN(CCC(O)(C(F)(F)F)C(F)(F)F)C(=O)CC2CCCC2)c1 | 0%
Cc1[nH]c(C)c(-c2ccc(-c3ccccc3C(F)(F)F)nc2)c(=O)c1Br | -3%
CCNc1cc(C(=O)N[C@@H](Cc2ccccc2)[C@H](O)CNCc2cc(C#N)ccc2OC)cc(N2CCCC2=O)c1 | -3%
CO/C(=C\C=C\c1cc2cc(Cl)c(Cl)cc2[nH]1)C(=O)NCCCNC12CC3CC(CC(C3)C1)C2 | -2%
O=c1[nH]c2ccc(Nc3nccc(NCCc4ccccc4)n3)cc2[nH]1 | 3%
COc1ccc2nccc([C@@H](O)CN3CCC(NCc4ccc5c(c4)NC(=O)CO5)CC3)c2c1 | 5%
CCOC(=O)c1ccc(NC(=O)Nc2ccc(-c3ccc(-c4nc5ccc(C(F)(F)F)cc5[nH]4)cc3)cc2)cc1 | -2%
Cc1cccc2[nH]c(-c3ccc(-c4cccc(CN5CCCC5CN)c4)cc3)nc12 (centres undefined) | 3%
COc1ccc(NC(=O)/C=C/c2ccccc2Cl)cc1OCCN1CCC(N2CCCCC2)CC1 | 1%
COc1cc(C2=NN(S(=O)(=O)c3c(Cl)cc(Cl)cc3Cl)CCCC2)ccc1Cl | -1%
CC(C)NCc1ccc(-c2cccc(NC(=O)c3ccc(F)cc3)c2)cc1 | 6%
CCCc1ccc(C(=O)N2[C@@H](c3nccs3)[C@@H](C(N)=O)C[C@@]2(CC(C)C)C(=O)O)cc1 | 1%
